# For some assays here: Potency and affinity values are given separately. Calls of active or inactive are those of the source.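 Rule for the calls, unless noted: active = fluorescence ratio normalized to control raised more than 50% in primary screen plus both repeat runs; inactive = the rest.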
# Assays:
# [1] = tested on: TRPC4 beta (transient receptor potential cation channel C4), mouse; assay: activators of mouse TRPC4 channel, confirmation, cell-based, Fluo4 calcium, HEK293 TRPC4beta/mu-opioid, duplicates, 10 µM (AID 2426); conditions: Fluo4 calcium fluorescence, at 10 µM; active compounds read high;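 for activation: percent rise of integrated ratio over buffer wells lacking compound which define 0%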
# [2] = tested on: transient receptor potential cation channel C4 beta (TRPC4), mouse; assay: activators of mouse TRPC4 channel, confirmation, cell-based, second round, Fluo4, HEK293 TRPC4beta/mu-opioid, 1 µM (AID 2461;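 active = primary screen active and over 50% activation in each of two duplicate runs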); conditions: Fluo4 calcium fluorescence, at 1 µM; active compounds read high
# [3] = tested on: TRPC4 (transient receptor potential cation channel C4 beta), mouse; assay: positive allosteric modulators of mouse TRPC4, confirmation, cell-based, second round, Fluo-4, HEK293 TRPC4beta/mu-opioid, 1 µM (AID 2554;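 active = primary screen hit whose fluorescence ratio, in both repeats, exceeds the weak agonist control mean by 3 SD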); conditions: DAMGO EC20, Fluo-4 calcium flux, at 1 µM; active compounds read high
# [4] = tested on: TRPC4 beta (transient receptor potential cation channel C4), mouse; assay: positive allosteric modulators of mouse TRPC4, confirmation, cell-based, Fluo-4, HEK293 TRPC4beta/mu-opioid (AID 2555;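 active = primary screen hit whose calcium fluorescence ratio, in both repeats, exceeds the weak agonist control mean by 3 SD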); conditions: DAMGO EC20, Fluo-4 calcium flux, at 10 µM; active compounds read high
# [5] = target: Short transient receptor potential channel 4 (Mus musculus) (UniProt Q9QUQ5); assay: inhibitors of mouse TRPC4 channel, confirmation, cell-based, Fluo4, HEK293 TRPC4beta/mu-opioid (AID 2636;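 active = calcium signal cut by more than 3 SD below the full-agonist control yet still positive, in both repeats and the earlier primary screen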); conditions: DAMGO, Fluo4 calcium flux, at 10 µM; active compounds read high
# Sequence of Short transient receptor potential channel 4 (Mus musculus) (Q9QUQ5 whole entry, looked up): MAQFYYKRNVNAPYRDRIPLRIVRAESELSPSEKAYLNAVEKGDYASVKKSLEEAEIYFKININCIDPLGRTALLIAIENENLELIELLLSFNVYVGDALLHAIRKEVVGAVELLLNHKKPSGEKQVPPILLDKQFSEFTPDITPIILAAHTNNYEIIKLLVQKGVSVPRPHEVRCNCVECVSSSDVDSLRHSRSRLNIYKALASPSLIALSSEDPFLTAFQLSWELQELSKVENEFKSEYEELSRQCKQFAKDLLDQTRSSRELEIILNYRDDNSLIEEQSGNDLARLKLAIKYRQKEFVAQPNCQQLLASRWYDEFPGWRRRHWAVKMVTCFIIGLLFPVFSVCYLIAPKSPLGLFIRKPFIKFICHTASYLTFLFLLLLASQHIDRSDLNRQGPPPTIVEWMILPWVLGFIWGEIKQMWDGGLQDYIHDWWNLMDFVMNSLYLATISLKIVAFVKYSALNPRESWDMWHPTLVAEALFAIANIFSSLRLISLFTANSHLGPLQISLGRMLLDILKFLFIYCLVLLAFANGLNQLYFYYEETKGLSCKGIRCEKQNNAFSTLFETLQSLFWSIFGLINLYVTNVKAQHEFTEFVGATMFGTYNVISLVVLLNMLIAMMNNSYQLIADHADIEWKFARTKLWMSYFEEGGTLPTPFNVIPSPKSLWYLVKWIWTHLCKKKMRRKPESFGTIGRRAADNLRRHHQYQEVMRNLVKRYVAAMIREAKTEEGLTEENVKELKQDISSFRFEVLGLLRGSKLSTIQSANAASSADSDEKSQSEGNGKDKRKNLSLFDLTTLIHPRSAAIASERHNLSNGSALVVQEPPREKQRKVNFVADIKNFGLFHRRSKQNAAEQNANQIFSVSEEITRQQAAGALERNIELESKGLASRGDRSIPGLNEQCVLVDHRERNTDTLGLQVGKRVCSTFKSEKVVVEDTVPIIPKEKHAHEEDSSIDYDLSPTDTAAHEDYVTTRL
# [6] = target: Short transient receptor potential channel 4 (Mus musculus) (UniProt Q9QUQ5); assay: inhibitors of mouse TRPC4 channel, confirmation, cell-based, second round, Fluo4, HEK293 TRPC4beta/mu-opioid, 1 µM (AID 2637;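 active = calcium signal ratio cut to more than 3 SD under the fully stimulated control mean yet still positive, in both repeats and the primary screen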;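 for inhibition: percent of integrated ratio relative to wells lacking test compound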); conditions: Fluo4 calcium flux, DAMGO, at 1 µM; active compounds read high
# [7] = target: Short transient receptor potential channel 4 (Mus musculus) (UniProt Q9QUQ5); assay: TRPC4 positive allosteric modulators, dose response, cell-based, HEK293 TRPC4/mu-opioid, Fluo-4 calcium, EC20 DAMGO (AID 434941;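 active = earlier screen potentiator hit that boosts the TRPC4 ion channel at some dose, with a dose response; inactive = no potentiation, no dose response, or not a prior hit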;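 note: calcium entry triggered by an EC20 dose of DAMGO at the co-expressed mu-opioid receptor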)
# [8] = target: Short transient receptor potential channel 4 (Mus musculus) (UniProt Q9QUQ5); assay: mouse TRPC4 channel inhibitors, dose response, cell-based, HEK293 TRPC4/mu-opioid, Fluo-4 calcium (AID 434942;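 active = primary screen inhibitor hit that blocks the TRPC4 channel at some tested dose, yielding a dose curve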)
# [9] = target: Short transient receptor potential channel 6 (Mus musculus) (UniProt Q61143); assay: inhibition of mouse TRPC6 channel, confirmation, selectivity assay for TRPC4 inhibitor project, cell-based, HEK293, membrane potential dye, duplicate (AID 434948;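 active = active in primary screen and both duplicates, each dropping signal beyond three positive-control SD with fluorescence still positive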); conditions: HEK293 TRPC6, membrane potential dye fluorescence, at 10 µM, stimulated with maximal-effect acetylcholine; active compounds read high
# Sequence of Short transient receptor potential channel 6 (Mus musculus) (Q61143 whole entry, looked up): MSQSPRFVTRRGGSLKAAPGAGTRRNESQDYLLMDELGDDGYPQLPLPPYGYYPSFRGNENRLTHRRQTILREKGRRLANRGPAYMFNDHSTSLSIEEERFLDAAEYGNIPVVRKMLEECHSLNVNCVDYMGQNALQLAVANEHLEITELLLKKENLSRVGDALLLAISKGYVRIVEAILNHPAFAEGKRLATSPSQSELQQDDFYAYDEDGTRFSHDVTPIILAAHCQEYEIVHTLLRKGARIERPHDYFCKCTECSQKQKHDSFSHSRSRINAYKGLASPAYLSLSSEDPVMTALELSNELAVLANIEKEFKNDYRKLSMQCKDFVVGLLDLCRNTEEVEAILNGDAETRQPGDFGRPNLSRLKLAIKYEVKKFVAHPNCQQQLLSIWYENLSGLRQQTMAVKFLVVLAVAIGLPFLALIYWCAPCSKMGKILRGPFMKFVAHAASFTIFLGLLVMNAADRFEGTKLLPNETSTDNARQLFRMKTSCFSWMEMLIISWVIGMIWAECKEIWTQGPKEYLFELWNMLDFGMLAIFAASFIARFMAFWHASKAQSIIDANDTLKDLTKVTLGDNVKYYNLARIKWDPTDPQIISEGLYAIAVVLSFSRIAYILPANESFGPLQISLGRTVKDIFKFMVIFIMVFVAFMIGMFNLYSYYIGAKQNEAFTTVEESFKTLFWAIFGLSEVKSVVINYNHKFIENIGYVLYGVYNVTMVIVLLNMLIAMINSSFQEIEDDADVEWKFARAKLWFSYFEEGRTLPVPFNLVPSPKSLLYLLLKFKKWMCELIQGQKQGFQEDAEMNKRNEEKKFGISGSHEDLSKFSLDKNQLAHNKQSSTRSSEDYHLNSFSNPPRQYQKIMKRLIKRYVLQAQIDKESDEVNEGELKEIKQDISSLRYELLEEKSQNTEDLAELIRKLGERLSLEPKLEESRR
# [10] = target: Short transient receptor potential channel 6 (Mus musculus) (UniProt Q61143); assay: activation of mouse TRPC6 channel, confirmation, selectivity assay for TRPC4 activator project, cell-based, HEK293, membrane potential dye, duplicate (AID 434950;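 active = membrane potential signal rise above negative control mean plus 3 SD in both duplicates, also active in the earlier TRPC4 screen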;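 for activation: 0% = buffer only wells and 100% = acetylcholine maximal-effect wells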); conditions: HEK293 TRPC6, membrane potential fluorescence, at 10 µM; active compounds read high
# [11] = target: Short transient receptor potential channel 6 (Mus musculus) (UniProt Q61143); assay: TRPC6 potentiation by TRPC4 potentiator hits, confirmation, selectivity assay for TRPC4 potentiator project, HEK293 cells, membrane potential dye, duplicate (AID 434952;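 active = compound raising the membrane signal above positive-control mean plus 3 SD in both repeats, and a primary screen hit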); conditions: HEK293 TRPC6, membrane potential dye fluorescence, at 10 µM, maximal acetylcholine added after compound; active compounds read high
# [12] = target: Short transient receptor potential channel 4 (Mus musculus) (UniProt Q9QUQ5); assay: calcium flux activators in TRPC4/5HT1a cells, counter-screen for TRPC4 activator project, cell-based, second counter screen, HEK293 TRPC4/5HT1a, Fluo-4 (AID 434977;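 active = calcium signal rise above buffer-control mean plus 5 SD in both duplicates, and also a hit in the primary screen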;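 for activation: plate controls were assay buffer for no effect and maximal serotonin response for full effect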); conditions: Fluo-4 calcium flux, at 10 µM; active compounds read high
# [13] = calcium flux inhibitors in TRPC4/5HT1a cells, confirmation, counter-screen for TRPC4 inhibitor project, cell-based, second counter screen, HEK293 TRPC4/5HT1a, Fluo-4 (AID 434978;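 active = primary screen active whose calcium signal fell more than 3 SD beyond the full-serotonin control mean in both duplicate plates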;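 for outcome: serotonin given first at submaximal then at maximal dose after compound preincubation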); conditions: Fluo-4 calcium flux, at 10 µM, serotonin added to trigger calcium flux; active compounds read high
# [14] = tested on: TRPC4 (mouse), co-expressed with 5HT1a in HEK293; assay: calcium flux potentiators in TRPC4/5HT1a cells, confirmation, counter-screen for TRPC4 potentiator project, cell-based, second counter screen, HEK293 TRPC4/5HT1a, Fluo-4 (AID 434979;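 active = signal rise over 3 SD above mean of control wells given weak agonist, in both repeats and first screen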); conditions: Fluo-4 calcium flux, at 10 µM, serotonin added at its EC20 dose; active compounds read high
# [15] = calcium flux activation in mu-opioid HEK293 cells, confirmation, counter-screen for TRPC4 activator project, cell-based, HEK293 mu-opioid receptor line (AID 449723;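 active = hit in primary screen, with calcium signal over 5 SD above buffer well mean in both duplicates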;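 note: counter screen cells carry the mu-opioid receptor alone and lack TRPC4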); conditions: Fluo-4 calcium fluorescence, at 10 µM; active compounds read high
# [16] = calcium flux enhancement in mu-opioid HEK293 cells, confirmation, counter-screen for TRPC4 allosteric potentiator project, cell-based, HEK293 mu-opioid receptor line (AID 449724;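 active = calcium signal rise more than 3 SD above the low-dose agonist control mean, in both duplicate plates and the primary screen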); conditions: Fluo-4 calcium flux, at 10 µM, compound added before EC20 DAMGO stimulus; active compounds read high
# [17] = thallium flux activation in parental CHO cells, counter-screen for KCNQ1 potentiator project (AID 493006;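 active = duplicate-averaged activation above buffer control mean plus 5 SD of those controls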;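 note: fluorescence ratio of max minus min over baseline after K+ and Tl+ depolarization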); conditions: parental CHO-K1 cells, FluxOR thallium flux, at 10 µM; active compounds read high
# [18] = target: Potassium voltage-gated channel subfamily KQT member 1 (Homo sapiens) (UniProt P51787); assay: KCNQ1 potassium channel potentiators, confirmation, FluxOR thallium flux, CHO cells, duplicates (AID 493007;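 active = potentiation averaged over duplicate wells exceeding buffer-only control mean by more than 3 SD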;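 note: 0% = buffer-only wells and 100% = R-L3 activator control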); conditions: KCNQ1 cell line, FluxOR thallium flux fluorescence, at 10 µM; active compounds read high, % of reference activator effect, buffer zero
# Sequence of Potassium voltage-gated channel subfamily KQT member 1 (Homo sapiens) (P51787 whole entry, looked up): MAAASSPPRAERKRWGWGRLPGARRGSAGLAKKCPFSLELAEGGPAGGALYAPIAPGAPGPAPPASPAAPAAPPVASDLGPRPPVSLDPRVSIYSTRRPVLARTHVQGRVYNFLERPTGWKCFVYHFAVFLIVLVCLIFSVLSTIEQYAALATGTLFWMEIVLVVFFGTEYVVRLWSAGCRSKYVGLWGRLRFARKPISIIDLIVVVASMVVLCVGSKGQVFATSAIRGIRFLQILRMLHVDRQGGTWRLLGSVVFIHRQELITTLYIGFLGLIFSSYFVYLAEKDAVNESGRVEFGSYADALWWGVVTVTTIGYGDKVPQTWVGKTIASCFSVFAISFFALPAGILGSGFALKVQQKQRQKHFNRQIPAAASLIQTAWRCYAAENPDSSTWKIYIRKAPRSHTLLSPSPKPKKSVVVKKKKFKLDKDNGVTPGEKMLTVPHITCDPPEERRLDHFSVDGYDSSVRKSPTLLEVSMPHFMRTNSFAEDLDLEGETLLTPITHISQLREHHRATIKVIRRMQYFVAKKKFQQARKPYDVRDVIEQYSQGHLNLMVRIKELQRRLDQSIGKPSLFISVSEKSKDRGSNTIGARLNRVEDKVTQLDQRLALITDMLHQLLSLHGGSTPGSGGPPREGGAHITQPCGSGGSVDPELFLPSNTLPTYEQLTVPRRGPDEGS
# [19] = target: Potassium voltage-gated channel subfamily KQT member 2 (Rattus norvegicus) (UniProt O88943); assay: rat KCNQ2 channel potentiation, selectivity assay for KCNQ1 potentiator project, KCNQ2-CHO-K1 cells (AID 493009;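 active = mean duplicate potentiation above the buffer control mean plus 5 SD of buffer wells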;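 note: assay conditions were tuned for KCNQ1 rather than KCNQ2 modulators; signal is max minus min fluorescence divided by baseline after thallium stimulus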); conditions: FluxOR thallium flux fluorescence, at 10 µM; active compounds read high, scaled: buffer 0, activator control 100
# Sequence of Potassium voltage-gated channel subfamily KQT member 2 (Rattus norvegicus) (O88943 whole entry, looked up): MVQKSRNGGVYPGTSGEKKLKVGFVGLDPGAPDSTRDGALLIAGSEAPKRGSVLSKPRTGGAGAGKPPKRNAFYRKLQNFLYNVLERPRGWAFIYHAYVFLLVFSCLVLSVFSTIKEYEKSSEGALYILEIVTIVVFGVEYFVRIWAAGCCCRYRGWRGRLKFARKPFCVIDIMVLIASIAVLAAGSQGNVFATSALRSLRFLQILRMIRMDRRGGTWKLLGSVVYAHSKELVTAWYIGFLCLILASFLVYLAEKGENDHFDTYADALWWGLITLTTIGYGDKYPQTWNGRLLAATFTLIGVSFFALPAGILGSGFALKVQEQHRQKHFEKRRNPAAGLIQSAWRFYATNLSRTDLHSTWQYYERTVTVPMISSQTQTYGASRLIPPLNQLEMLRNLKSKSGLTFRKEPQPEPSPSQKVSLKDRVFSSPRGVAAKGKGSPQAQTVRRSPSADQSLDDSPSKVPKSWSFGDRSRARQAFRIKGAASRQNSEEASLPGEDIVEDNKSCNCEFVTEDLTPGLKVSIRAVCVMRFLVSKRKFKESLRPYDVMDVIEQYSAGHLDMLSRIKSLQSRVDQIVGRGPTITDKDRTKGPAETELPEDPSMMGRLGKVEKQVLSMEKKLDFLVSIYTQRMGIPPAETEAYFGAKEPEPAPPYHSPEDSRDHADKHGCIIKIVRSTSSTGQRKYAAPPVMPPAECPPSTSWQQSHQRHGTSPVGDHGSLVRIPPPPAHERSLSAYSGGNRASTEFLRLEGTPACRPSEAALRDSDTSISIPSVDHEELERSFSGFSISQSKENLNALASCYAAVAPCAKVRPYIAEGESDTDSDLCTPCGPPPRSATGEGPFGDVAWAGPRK
# [20] = target: Potassium voltage-gated channel subfamily KQT member 1 (Homo sapiens) (UniProt P51787); assay: KCNQ1 channel current potentiators, confirmation, orthogonal assay for KCNQ1 potentiator project, IonWorks patch clamp, KCNQ1-CHO cells (AID 493184;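 active = current rise at least 3 SD above the untreated control mean in each of two repeat wells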); conditions: automated patch clamp current, at 10 µM; active compounds read high
smiles,measurement,setting,value
c1ccc(Nc2nc(Nc3ccccc3)nc(N3CCNCC3)n2)cc1,activation,[1],159% (active)
same,outcome,[2],inactive
same,outcome,[3],inactive
same,outcome,[4],inactive
same,outcome,[5],inactive
same,outcome,[6],inactive
same,outcome,[7],inactive
same,outcome,[8],inactive
same,outcome,[9],inactive
same,activation,[10],35.5% (active)
same,outcome,[11],inactive
same,activation,[12],56.1% (active)
same,outcome,[13],inactive
same,outcome,[14],inactive
same,outcome,[15],inactive
same,outcome,[16],inactive
Cc1csc2c(N3CCN(C(=O)NC(C)(C)C)CC3)ncnc12,activation,[1],92% (active)
same,outcome,[2],inactive
same,outcome,[3],inactive
same,outcome,[4],inactive
same,outcome,[5],inactive
same,outcome,[6],inactive
same,outcome,[7],inactive
same,outcome,[8],inactive
same,outcome,[9],inactive
same,outcome,[10],inactive
same,outcome,[11],inactive
same,activation,[12],36.7% (active)
same,outcome,[13],inactive
same,outcome,[14],inactive
same,outcome,[15],inactive
same,outcome,[16],inactive
Cc1ccc(-n2cc(CNCCc3ncc(C)[nH]3)c(-c3ccc(F)cc3)n2)cc1,activation,[1],177% (active)
same,outcome,[2],inactive
same,outcome,[3],inactive
same,outcome,[4],inactive
same,outcome,[5],inactive
same,outcome,[6],inactive
same,outcome,[7],inactive
same,outcome,[8],inactive
same,outcome,[9],inactive
same,outcome,[10],inactive
same,outcome,[11],inactive
same,activation,[12],14.9% (active)
same,outcome,[13],inactive
same,outcome,[14],inactive
same,outcome,[15],inactive
same,outcome,[16],inactive
COc1ccc(-c2cc(C#N)nc(N3CCNCC3)n2)cc1,activation,[1],176% (active)
same,outcome,[2],inactive
same,outcome,[3],inactive
same,outcome,[4],inactive
same,outcome,[5],inactive
same,outcome,[6],inactive
same,outcome,[7],inactive
same,outcome,[8],inactive
same,outcome,[9],inactive
same,outcome,[10],inactive
same,outcome,[11],inactive
same,outcome,[12],inactive
same,outcome,[13],inactive
same,outcome,[14],inactive
same,outcome,[15],inactive
same,outcome,[16],inactive
O=C1CC(O)(C(F)(F)F)Oc2c1ccc1ccccc21 (stereo unspecified),activation,[1],216% (active)
same,outcome,[2],inactive
same,outcome,[3],inactive
same,outcome,[4],inactive
same,outcome,[5],inactive
same,outcome,[6],inactive
same,outcome,[7],inactive
same,outcome,[8],inactive
same,outcome,[9],inactive
same,outcome,[10],inactive
same,outcome,[11],inactive
same,activation,[12],119% (active)
same,outcome,[13],inactive
same,outcome,[14],inactive
same,activation,[15],102% (active)
same,outcome,[16],inactive
same,activation,[17],222% (active)
same,potentiation,[18],71.5% (active)
same,potentiation,[19],270% (active)
same,outcome,[20],inactive
COc1ccc(C(=O)NC(=S)NNC(=O)CCc2ccccc2)cc1,activation,[1],100% (active)
same,outcome,[2],inactive
same,outcome,[3],inactive
same,outcome,[4],inactive
same,outcome,[5],inactive
same,outcome,[6],inactive
same,outcome,[7],inactive
same,outcome,[8],inactive
same,outcome,[9],inactive
same,activation,[10],25% (active)
same,outcome,[11],inactive
same,activation,[12],61.1% (active)
same,outcome,[13],inactive
same,outcome,[14],inactive
same,outcome,[15],inactive
same,outcome,[16],inactive
COc1cc(OC)c(CN2CCC(Cc3ccccc3)CC2)cc1Br,activation,[1],121% (active)
same,outcome,[2],inactive
same,outcome,[3],inactive
same,outcome,[4],inactive
same,outcome,[5],inactive
same,outcome,[6],inactive
same,outcome,[7],inactive
same,outcome,[8],inactive
same,outcome,[9],inactive
same,activation,[10],43.5% (active)
same,outcome,[11],inactive
same,activation,[12],44.9% (active)
same,outcome,[13],inactive
same,outcome,[14],inactive
same,outcome,[15],inactive
same,outcome,[16],inactive
O=C(N/N=C/c1cccnc1)c1ccccc1OCc1ccc(Cl)cc1,outcome,[1],inactive
same,outcome,[2],inactive
same,outcome,[3],inactive
same,outcome,[4],inactive
same,inhibition,[5],98% (active)
same,inhibition,[6],48% (active)
same,outcome,[7],inactive
same,outcome,[9],inactive
same,outcome,[10],inactive
same,outcome,[11],inactive
same,outcome,[12],inactive
same,inhibition,[13],42.7% (active)
same,outcome,[14],inactive
same,outcome,[15],inactive
same,outcome,[16],inactive
COc1cccc(-c2nn(-c3ccccc3)cc2CN(C)C(C)c2ccncn2)c1 (stereo unspecified),outcome,[1],inactive
same,outcome,[2],inactive
same,outcome,[3],inactive
same,outcome,[4],inactive
same,inhibition,[5],93% (active)
same,outcome,[6],inactive
same,outcome,[7],inactive
same,outcome,[9],inactive
same,activation,[10],41% (active)
same,outcome,[11],inactive
same,outcome,[12],inactive
same,outcome,[13],inactive
same,outcome,[14],inactive
same,outcome,[15],inactive
same,outcome,[16],inactive
